# MCL1-BIM inh: disrupts human MCL1 binding to BIM-BH3 peptide; 0.68% of 320,000 active; GST-MCL1 / FITC-Bim-BH3 fluorescence polarization; inhibition, % at 10.9 µM; Q07820;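 active = inhibition above the mean inhibition of all tested compounds plus 3 SD, set per campaign, cut at about 40% in these data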;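 also: 0% = DMSO wells and 100% = unlabeled Bim-BH3 peptide control; higher means more loss of mP so more displacement of Bim peptide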
# Target sequence (Q07820 whole entry, looked up): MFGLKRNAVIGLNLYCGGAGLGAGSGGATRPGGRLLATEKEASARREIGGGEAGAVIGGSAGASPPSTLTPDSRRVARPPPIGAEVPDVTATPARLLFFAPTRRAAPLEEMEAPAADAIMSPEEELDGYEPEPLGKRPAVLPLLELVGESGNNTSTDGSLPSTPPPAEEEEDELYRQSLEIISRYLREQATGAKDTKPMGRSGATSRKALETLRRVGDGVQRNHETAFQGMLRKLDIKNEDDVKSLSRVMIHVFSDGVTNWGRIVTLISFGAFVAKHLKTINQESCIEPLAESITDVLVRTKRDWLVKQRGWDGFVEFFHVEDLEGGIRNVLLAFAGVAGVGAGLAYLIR
# GLD-1 TGE inh: GLD-1-TGE RNA interaction inhibition (C. elegans); inhibition, % at 5.96 µM; 0.44% of 320,000 active; Q17339; purified GLD-1 + fluorescein TGE RNA, fluorescence polarization;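 active = percent inhibition above a per-plate cutoff, the plate mean of test compounds plus 3 SD, cut at about 30% in these data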;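 also: 0% = DMSO wells with GLD-1 and probe and 100% = wells lacking GLD-1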
# Mcl1-Bid inh: disrupts binding of human Mcl-1 to Bid peptide. TR-FRET Mcl-1/Bid-Dy647 peptide binding, 1536-well. Q07820. 0.97% of 220,000 active. inhibition, % at 21.7 µM;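 active = compounds that cut the binding signal by more than half at the single screening dose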;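 also: His-tagged Mcl-1 with europium anti-His antibody binding Bid BH3 peptide; 0% = Mcl-1 plus peptide wells and 100% = peptide-only wells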
# Bcl-xL primary: Bcl-xL (human) inhibition | GST-Bcl-xL / FITC-Bim BH3 peptide fluorescence polarization | inhibition, % at 10.9 µM | 0.7% of 320,000 active;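 active = inhibition above the mean of all tested compounds plus 3 SD, cutoff set per campaign, cut at about 30% in these data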;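 also: 0% = DMSO wells and 100% = unlabeled Bim-BH3 peptide competitor; inhibitors lower millipolarization by displacing the labeled peptide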
# Target sequence (Q07817 whole entry, looked up): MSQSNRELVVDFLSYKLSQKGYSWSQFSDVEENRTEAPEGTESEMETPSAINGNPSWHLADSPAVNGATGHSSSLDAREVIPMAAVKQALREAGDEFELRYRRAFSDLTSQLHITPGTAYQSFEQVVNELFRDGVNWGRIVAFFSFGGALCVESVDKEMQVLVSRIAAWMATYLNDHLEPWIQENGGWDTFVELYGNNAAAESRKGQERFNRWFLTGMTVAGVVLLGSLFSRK
# Mcl-1 Bim block: human Bim-Mcl-1 interaction inhibition; inhibition, % at 10 µM; 0.1% of 190,000 active; Bead-based flow cytometry, Bim peptide-Mcl-1 binding; in the data active = inhibition above about 40%;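 also: 0% = no compound tracer wells and 100% = peptide blocker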
# Mcl1 Noxa PPI: disrupts binding of human Mcl-1 to Noxa peptide; TR-FRET Mcl-1/Noxa peptide binding, 2 h; inhibition, % at 21.7 µM; 1.5% of 220,000 active; AID 1022;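 active = compounds that cut the protein-peptide binding signal by more than 50% relative to plate controls in a single-dose test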;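 also: His-tagged Mcl-1 with rhodamine Noxa BH3 peptide and terbium anti-His antibody; 0% = Mcl-1 plus Noxa peptide wells and 100% = peptide-only wells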
# * hit, by the source's call; · = no result given. Hits are enriched below; roughly 2.3% of the tested compounds scored in any of these assays.
SMILES,MCL1-BIM inh,GLD-1 TGE inh,Mcl1-Bid inh,Bcl-xL primary,Mcl-1 Bim block,Mcl1 Noxa PPI
CCc1ccc(S(=O)(=O)/N=C2\C=C(Nc3ccc(O)cc3)C(=O)c3ccccc32)cc1,11.7,7.4,·,5.2,·,·
Cc1ccnc(NC(c2cccnc2)c2ccc3cccnc3c2O)c1 (centres undefined),0.9,-2.5,-13.8,3.1,0.0,41.2
Cn1c(=O)c2c(C(=O)O)cc(-c3ccccc3)nc2n(Cc2ccccc2)c1=O,35.2,21.8,·,37.6*,·,·
CCOc1cc(N2CCOCC2)c(OCC)cc1NC(=O)CN1CCc2ccccc2C1,5.3,5.0,92.8*,5.3,0.0,18.2
CC(=O)Nc1cccc(NC(=O)c2cccc(-c3ccc(O)cc3)c2)c1,3.5,-1.3,·,1.6,·,·
CCOC(=O)c1sc2nc3c(SCCC(=O)O)cc(C(=O)c4cc(OC)ccc4O)cn3c(=O)c2c1C,·,·,85.0*,·,0.0,87.5*
CSc1ccccc1NC(=O)CN(C)CC(=O)Nc1ccc(N2CCOCC2)cc1,4.9,-3.5,-23.2,1.4,48.0*,3.4
Cc1cc(O)c2/c(=N\N)c(-c3csc(C)n3)coc2c1,-3.7,1.3,-11.1,4.2,·,8.3
CCCN1CCC(NC(=O)Cc2ccc(C)cc2)CC1,-5.3,0.2,·,5.7,·,·
Cc1ccc(S(=O)(=O)CCC(=O)OCc2ccc(S(=O)(=O)C(C)C)cc2)cc1,11.9,5.9,-17.1,6.0,0.0,4.8
COc1ccc(C2=NS(=O)(=O)N(C)C(C(=O)N3CCCCC3)=C2)cc1OC,-9.2,7.0,·,0.1,·,·
COc1ccc(NC(=O)CN(C)C(=O)c2ccc(NS(=O)(=O)c3ccc4[nH]c(=O)[nH]c4c3)cc2)cc1,0.6,5.0,·,1.8,·,·
CCOc1cc(/C=C(/C#N)c2ccc(F)cc2)ccc1OCc1ccc(C(=O)O)o1,0.4,-0.5,26.2,6.4,-6.0,9.1
COc1ccccc1NC(c1cccnc1)c1ccc2cccnc2c1O (centres undefined),17.9,7.3,8.0,13.1,0.0,50.6*
COCC(=O)Nc1ccc2c(c1)OCC(=O)N2Cc1ccccc1F,-1.1,6.2,·,3.7,·,·
COc1cccc(OCC(=O)Nc2ccccc2C(=O)Nc2ccc(C(=O)O)cc2)c1,-1.7,-4.3,·,-0.4,·,·
O=C(NCc1ccc(F)cc1)c1cccc2c1C(=O)c1ccc(N3CCC(Cc4ccccc4)CC3)cc1S2(=O)=O,·,167.6*,·,·,·,·
Cn1c(Cc2ccc(Cl)cc2)nnc1SCC(=O)NC1CC1,-3.2,6.3,·,-1.4,·,·
Nc1ccc2c3c(cccc13)CC2,14.4,-27.5,-114.8,38.4*,4.0,32.3
NS(=O)(=O)c1ccc(CNC(=O)c2cc(-c3ccccn3)nc3ccc(Cl)cc23)cc1,44.4*,13.9,-62.5,40.6*,1.0,54.4*
Cc1cc(C)cc(NC(=O)CSc2nnc(CNC(=O)c3ccco3)n2C)c1,2.3,-1.1,·,3.9,·,·
CC(C)(C)NC(=O)NC(=O)CN1C(=O)NC(c2ccccc2)(c2ccccc2)C1=O,-1.4,10.7,·,1.1,·,·
O=C(NCCS(=O)(=O)NCc1ccccc1Cl)c1ccccc1,9.2,7.2,·,6.7,·,·
COCCCNC(=O)CCc1c(C)c2cc3c(C)coc3cc2oc1=O,-1.3,1.2,·,1.6,·,·
Cc1ccc(NS(=O)(=O)c2cc3c4c(cccc4c2)C(=O)NC3=O)cc1C,27.0,11.1,5.7,30.6*,·,21.4
SMILES,MCL1-BIM inh,GLD-1 TGE inh,Mcl1-Bid inh,Bcl-xL primary,Mcl-1 Bim block,Mcl1 Noxa PPI
Cc1c(C(=O)Oc2ccc(-c3cnc4ccccc4n3)cc2)cccc1[N+](=O)[O-],17.0,-0.4,50.4,17.1,-8.0,67.3*
O=C(Nc1ccnc(=O)[nH]1)c1sc2ccccc2c1Cl,3.7,-2.5,58.5*,5.1,·,10.7
COc1ccc(C(=O)Nc2cccc(C)c2)cc1S(=O)(=O)N1CCOCC1,-0.3,-2.9,76.0*,-0.6,0.0,3.0
CCOC(=O)/C(C#N)=C1/C(=O)N(Cc2ccccc2)c2ccccc21,·,·,-13.8,·,-3.0,16.4
Cc1ccc(NC(=O)c2ccc(-n3cccn3)c([N+](=O)[O-])c2)cc1,-5.5,7.3,-20.9,-0.1,10.0,18.0
Cc1cc(Nc2ccccc2)nc(-c2ccccc2O)n1,3.5,7.5,7.5,0.3,2.0,25.4
Nc1ccn(CC(=O)NCCNc2ccc([N+](=O)[O-])cn2)c(=O)n1,1.4,0.3,·,2.1,·,·
Nc1nc2ccc([N+](=O)[O-])c(N)c2s1,26.3,-6.0,-53.9,23.4,0.0,53.7*
Cc1ccc(S(=O)(=O)NC2=C(N3CCN(c4ccccc4F)CC3)C(=O)c3ccccc3C2=O)cc1,14.9,19.3,-16.7,20.0,-2.0,·
O=C(COC(=O)Cc1ccccc1F)NNC(=O)c1ccc([N+](=O)[O-])cc1,7.4,-0.3,·,5.1,·,·
COc1cc(OC)c(/C=N/NC(=O)COc2cccc3cccnc23)c(OC)c1,10.6,0.3,-6.9,2.6,·,4.5
COc1cc(/C=C2\SC(=O)N(Cc3ccc(Cl)cc3)C2=O)cc([N+](=O)[O-])c1O,·,·,90.5*,·,0.0,91.7*
O=C(O)CC12CSc3[nH]c(=O)sc3C1c1ccccc1OC2=O (centres undefined),6.6,5.4,66.0*,1.4,0.0,-4.3
COc1ccc(-c2csc(Nc3ccc(C)cn3)n2)cc1OC,-4.2,1.5,-70.1,-3.4,1.0,17.9
O=C1c2ccc3c4c(ccc(c24)C(=O)N1c1cccc(O)c1)C(=O)N(c1cccc(O)c1)C3=O,8.3,0.5,-50.5,8.1,·,49.2
COc1ccc(/C=N/Nc2nc(-c3ccc(C)cc3)c(NC(C)=O)s2)cc1OC,-6.0,-15.7,-32.9,-1.8,·,56.8*
C=CCN(CC=C)C(=S)NC(=O)Cc1cccc2ccccc12,12.2,-9.6,-50.1,11.0,0.0,61.5*
Cc1cccn2c(=O)c3cc(C(=O)N(C)C)n(C)c3nc12,29.7,9.5,-26.0,32.1*,0.0,9.5
O=[N+]([O-])c1ccc(O)c2ncccc12,8.4,7.7,6.0,0.7,-1.0,72.9*
COc1ccccc1C(=O)Nc1ccnn1C1CCN(C2CCSCC2)CC1,41.6*,19.6,·,42.2*,·,·
NS(=O)(=O)c1cc(C(=O)N=Nc2c(O)[nH]c3ccccc23)ccc1Cl,7.7,0.4,-1.1,8.8,·,51.0*
O=C(CCC(=O)c1cccs1)Nc1ccc(N2CCCCC2)cc1,4.0,0.2,-51.1,-3.0,-1.0,57.1*
Cc1ccc(NC(=O)/C(C#N)=C/c2ccc(C)s2)c(C)c1,40.7*,5.6,-6.8,48.0*,-2.0,12.4
CCCCSCCCNC(=O)CS(=O)Cc1nc(-c2cccc(C)c2)oc1C (centres undefined),3.7,4.3,-12.5,45.3*,1.0,0.1
COCCn1c(=N)c(C(=O)NCc2ccco2)cc2c(=O)n3cc(C)ccc3nc21,68.7*,56.0*,-29.1,72.0*,1.0,9.2
O=C(COC(=O)c1ccccc1Oc1ccccc1)NCc1ccco1,9.2,0.3,-26.2,2.8,-3.0,52.1*

# Screening data as filed in PubChem BioAssay.
